Assay outcomes: PubChem BioAssay, Sanford-Burnham Center for Chemical Genomics
Hits are enriched below; roughly 6.3% of the tested compounds scored in any of these assays.
Mdm2-MdmX inh – inhibitors of human Mdm2-MdmX association, primary screen, cell-based, luminescence, split luciferase, SaOS-2, uHTS; Protein Mdm4 (Homo sapiens) + E3 ubiquitin-protein ligase Mdm2 (Homo sapiens), …; SaOS-2 split-luciferase Mdm2/MdmX complementation; inhibition, % at 8 µM; 330,000 compounds, 3% hits; AID 485346, 2010;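 active = inhibition of at least 50% at 8 µM in the primary screen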
Target sequence (O15151 whole entry, looked up): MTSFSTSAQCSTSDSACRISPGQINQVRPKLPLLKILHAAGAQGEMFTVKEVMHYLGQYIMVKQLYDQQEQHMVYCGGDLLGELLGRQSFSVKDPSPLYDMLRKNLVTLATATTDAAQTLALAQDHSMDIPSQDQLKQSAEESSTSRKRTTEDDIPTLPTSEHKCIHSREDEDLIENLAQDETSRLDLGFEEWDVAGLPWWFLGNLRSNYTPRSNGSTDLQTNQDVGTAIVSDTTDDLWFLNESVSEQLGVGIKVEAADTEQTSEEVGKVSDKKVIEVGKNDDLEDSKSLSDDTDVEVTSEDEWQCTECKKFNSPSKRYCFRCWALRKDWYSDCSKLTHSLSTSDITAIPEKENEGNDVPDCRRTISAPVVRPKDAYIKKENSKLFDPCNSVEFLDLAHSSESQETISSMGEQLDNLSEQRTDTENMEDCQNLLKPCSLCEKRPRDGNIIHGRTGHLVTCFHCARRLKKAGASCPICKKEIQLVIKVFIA
Target sequence (Q00987 whole entry, looked up): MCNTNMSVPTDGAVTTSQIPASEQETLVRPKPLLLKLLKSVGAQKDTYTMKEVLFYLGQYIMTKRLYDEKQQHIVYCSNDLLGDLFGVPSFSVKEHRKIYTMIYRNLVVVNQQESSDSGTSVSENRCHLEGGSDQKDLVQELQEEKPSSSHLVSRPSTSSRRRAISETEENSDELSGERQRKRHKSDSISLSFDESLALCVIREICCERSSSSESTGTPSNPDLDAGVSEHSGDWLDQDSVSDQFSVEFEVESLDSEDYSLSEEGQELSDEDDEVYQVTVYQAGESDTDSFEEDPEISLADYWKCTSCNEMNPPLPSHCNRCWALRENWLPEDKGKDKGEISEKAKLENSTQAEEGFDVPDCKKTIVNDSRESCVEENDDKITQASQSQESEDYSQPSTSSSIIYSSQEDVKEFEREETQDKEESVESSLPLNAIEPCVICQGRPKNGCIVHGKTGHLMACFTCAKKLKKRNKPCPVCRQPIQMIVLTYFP
tim23-1 inh – growth inhibitors of tim23-1 mutant yeast, primary screen, luminescence, uHTS; S. cerevisiae tim23-1 growth, BacTiter-Glo luminescence, 24 h; inhibition, % at 20 µM; 330,000 compounds, 1.3% hits;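 active = growth inhibition of the mutant yeast at or above 50%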;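 also: temperature-sensitive mutant grown at 25 °C; plate controls were DMSO-treated mutant yeast for no effect and medium wells lacking yeast for full effect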
MPTP block – mitochondrial permeability transition pore inhibitors, primary screen, biochemical, isolated mouse mitochondria, absorbance; Ca2+ swelling absorbance, 30 min; inhibition, % at 10 µM; 360,000 compounds, 1.4% hits; AID 602449, 2012;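 active = inhibition of 50% or more, scaled per plate between neutral and stimulator controls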;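 also: 0% = DMSO wells given calcium and 100% = 1 mM EGTA wells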
TIM10 inh – growth inhibitors of isogenic TIM10 control yeast, primary screen, counter-screen for tim10-1 yeast inhibitor project, luminescence, uHTS. S. cerevisiae TIM10 strain growth, BacTiter-Glo luminescence, 24 h. inhibition, % at 10 µM. 330,000 compounds, 1.4% hits. AID 463195, 2010;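 active = inhibition of 40% or more at the single tested concentration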;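 also: wild-type TIM10 isogenic control strain grown at permissive 25 °C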
tim10-1 inh – growth inhibitors of tim10-1 mutant yeast, primary screen, luminescence, uHTS; 330,000 compounds, 2.2% hits; inhibition, % at 20 µM; AID 463190, 2010; S. cerevisiae tim10-1 ts strain growth, BacTiter-Glo, 24 h;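 active = inhibition of at least 40%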;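 also: mutant grown at 25 °C; 0% = DMSO wells with yeast and 100% = wells holding no yeast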
Mdm2-MdmX conf – Mdm2-MdmX complex disruptors, retested hits, confirmation, luminescence, single concentration | inhibition, % at 8 µM | shares compounds with Mdm2-MdmX inh | Mdm2-MdmX binding, luminescent assay | 10,000 compounds, 55% hits; in the data active = inhibition above about 40%
Full FLuc ctr – full-length luciferase signal inhibition, confirmation, counter-screen for Mdm2/MdmX interaction inhibitor project, cell-based, single concentration, SaOS-2; inhibition, % at 8 µM; SaOS-2 full-length luciferase counterscreen, luminescence; shares compounds with Mdm2-MdmX inh; 6,200 compounds, 77% hits;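 active = mean inhibition at 8 µM reaching about 37%, which flags the compound as non-specific, limit read from the data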;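 also: p53-null SaOS-2 cells with luciferase driven by a doxycycline-inducible promoter; compound on cells about two nights before reading with doxycycline added after day one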
The depositor's hits bear a star.

How did COc1cc(NC(=O)CSc2nnnn2Cc2ccccc2)cc(OC)c1 do in these assays?
Mdm2-MdmX inh: 0; tim23-1 inh: -1; MPTP block: 0; TIM10 inh: -5; tim10-1 inh: 4

What do the screens show for `COc1cc(C(=O)N/N=C/c2ccsc2C)cc(OC)c1OC`?
Mdm2-MdmX inh: 77*; tim23-1 inh: 9; MPTP block: 0; TIM10 inh: 5; tim10-1 inh: 1; Mdm2-MdmX conf: 67*; Full FLuc ctr: 89*

How did COc1ccc(CN2C(=NC(=O)c3ccccc3)SC3CS(=O)(=O)CC32)cc1OC (centres undefined) do in these assays?
Mdm2-MdmX inh: -4; tim23-1 inh: 19; MPTP block: 2; TIM10 inh: 1; tim10-1 inh: 18

How did CC(=O)Oc1ccc(/C=C2/SC(=S)N(Cc3ccccc3)C2=O)cc1 do in these assays?
Mdm2-MdmX inh: 33; tim23-1 inh: 4; MPTP block: 5; TIM10 inh: 19; tim10-1 inh: -18

Results for COc1cc2nc(SCC(=O)c3ccc(Br)cc3)n3nc(C)nc3c2cc1OC ?
Mdm2-MdmX inh: 65*; tim23-1 inh: 1; MPTP block: 2; TIM10 inh: -7; tim10-1 inh: 6; Mdm2-MdmX conf: 19

How did CCN(CC)C(=O)[C@H]1CC(CC(=O)NCCC2=CCCCC2)C(=O)N2CCc3c([nH]c4ccccc34)[C@]12C (some centres undefined) do in these assays?
Mdm2-MdmX inh: 1; tim23-1 inh: 16; MPTP block: 0; TIM10 inh: 9; tim10-1 inh: 11

How did CCC(=O)Nc1nc(CC(=O)Nc2ccccc2OC)cs1 do in these assays?
Mdm2-MdmX inh: 2; tim23-1 inh: 4; MPTP block: -1; TIM10 inh: -2; tim10-1 inh: 8

Results for CC1(C)N=C(SCC(=O)Nc2ccc(Cl)cc2)C(c2ccccc2)=N1 ?
Mdm2-MdmX inh: 40; tim23-1 inh: 11; MPTP block: 5; TIM10 inh: 20; tim10-1 inh: 34

How did COc1cc(/C=C/C(=O)/C=C(O)/C=C/c2ccc(O)c(OC)c2)ccc1O do in these assays?
Mdm2-MdmX inh: 66*; tim23-1 inh: 47; MPTP block: 5; TIM10 inh: 18; tim10-1 inh: 28; Mdm2-MdmX conf: 19

What do the screens show for `C/C(=N\NC(=O)c1cc(-c2cccnc2)nc2ccccc12)c1ccc(O)cc1O`?
Mdm2-MdmX inh: 66*; tim23-1 inh: -14; MPTP block: 2; TIM10 inh: -11; tim10-1 inh: -5; Mdm2-MdmX conf: 80*; Full FLuc ctr: 23

What do the screens show for `CC(=O)CSc1ccc(-c2nc3cc(C)c(C)cc3[nH]2)cn1`?
Mdm2-MdmX inh: 68*; tim23-1 inh: 21; MPTP block: -2; TIM10 inh: 28; tim10-1 inh: -40; Mdm2-MdmX conf: 67*; Full FLuc ctr: 66*

Results for Cc1ccc(NC(=S)Nc2ccc3[nH]c(=O)[nH]c3c2)cc1 ?
Mdm2-MdmX inh: -8; tim23-1 inh: 6; MPTP block: 0; TIM10 inh: -1; tim10-1 inh: -7

How did Cc1cc(O)c(C)c(O)c1/C=N/NC(=O)c1cccnc1 do in these assays?
Mdm2-MdmX inh: 57*; tim23-1 inh: 3; MPTP block: 1; TIM10 inh: 2; tim10-1 inh: 16; Mdm2-MdmX conf: 45*; Full FLuc ctr: 69*

How did Nc1nc(N)c(N=O)c(OCC2CCCCC2)n1 do in these assays?
Mdm2-MdmX inh: 57*; tim23-1 inh: 28; MPTP block: 5; TIM10 inh: 35; tim10-1 inh: 35; Mdm2-MdmX conf: 33

What do the screens show for `CC(C)(C)n1nnnc1C(c1ccccc1)N1CCN(C(=O)c2ccco2)CC1` (centres undefined)?
MPTP block: 0

How did COc1cccc(C(=O)Nc2ccc(N3CCN(C(=O)c4cccs4)CC3)cc2)c1 do in these assays?
Mdm2-MdmX inh: 61*; tim23-1 inh: 37; MPTP block: 0; TIM10 inh: 25; tim10-1 inh: 19; Mdm2-MdmX conf: 57*; Full FLuc ctr: 60*

How did COc1ccc(-c2oc(=O)c3cc(OC)c(OC)cc3c2/C=C/c2ccc(OC(C)=O)cc2)cc1 do in these assays?
Mdm2-MdmX inh: 60*; tim23-1 inh: 3; MPTP block: 1; TIM10 inh: 5; tim10-1 inh: 11; Mdm2-MdmX conf: 38; Full FLuc ctr: 63*

Results for S=C(Nc1ccccc1Cl)Nc1ccc(Cl)cc1Cl ?
Mdm2-MdmX inh: 6; tim23-1 inh: 24; MPTP block: 14; TIM10 inh: 10; tim10-1 inh: 13

Results for Cc1ccc(NC(=O)Nc2nnc([C@H]3C[C@H](O)[C@@H](CO)O3)s2)cc1 ?
MPTP block: 0

Results for COc1cncc(C#Cc2ccccn2)c1 ?
MPTP block: 1

Results for C=C[C@@H]1c2cc(C)ccc2N(S(=O)(=O)c2ccc(C)cc2)[C@H](c2ccc(OC(C)=O)cc2)C1(C#N)C#N ?
Mdm2-MdmX inh: 72*; tim23-1 inh: 24; MPTP block: 1; TIM10 inh: 11; tim10-1 inh: 24; Mdm2-MdmX conf: 65*; Full FLuc ctr: 72*

Results for CCCc1nc(SCC(=O)Nc2ccccc2)c2c(=O)n(C)c(=O)n(C)c2n1 ?
Mdm2-MdmX inh: 9; tim23-1 inh: -2; MPTP block: -2; TIM10 inh: -7; tim10-1 inh: -2

Results for COc1ccc(C(=O)N/C(=C\c2ccc(Cl)cc2)C(=O)NCc2ccncc2)cc1 ?
MPTP block: -1

Results for COc1ccccc1CNC(=O)Nc1nc(C(N)CCc2ccccc2)cs1 (centres undefined) ?
MPTP block: 11

Results for CCCCCCCNC(=O)C1(CC2CC(c3ccc(Cl)cc3)=NO2)CCNCC1 (centres undefined) ?
Mdm2-MdmX inh: 100*; tim23-1 inh: 19; MPTP block: -2; TIM10 inh: 3; tim10-1 inh: 16; Mdm2-MdmX conf: 69*; Full FLuc ctr: 25

Results for COC(=O)[C@]1(C)N[C@H](c2ccc(-c3ccc(Cl)c(Cl)c3)c(OC)c2)[C@@H]2C(=O)N(C)C(=O)[C@@H]21 ?
Mdm2-MdmX inh: 65*; tim23-1 inh: 44; MPTP block: -1; TIM10 inh: 12; tim10-1 inh: 39; Mdm2-MdmX conf: 40*; Full FLuc ctr: 49*
